The values that follow come from PubChem BioAssay (Tox21).

Unmarked numbers belong to inactive results. Inconclusive results are not listed. Calls of active or inactive are those of the source. Unless noted, calls come from the whole dose curve; as a rule, active = well fitted curve in the direction sought with a large enough effect in the repeat runs; inconclusive = weak or mixed curves; inactive = no such curve, though single readings can be large; an effect the other way counts as inactive or inconclusive.

Assay [1] can be described thus: qHTS assay to identify small molecule agonists of the hypoxia (HIF-1) signaling pathway - cell viability counter screen (AID 1224844; calls by dose curve; note: nearly all actives have a fitted effect of over 50% in size; note: potency is the fitted concentration of half-maximal effect). Put shortly: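 Cells (HRE-bla ME-180, 2,000 per well) sat 5 hrs at 37C, got compound for 17 hrs, were read for CCF4-AM FRET, and were finally lysed with CellTiter-Glo for a 30 min room-temperature luminescence read.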
Assay [2] is described as follows: qHTS assay to identify small molecule agonists of H2AX - cell viability counter screen (AID 1224847; calls by dose curve; note: top concentration of the series differs between compounds; % is set by controls: 0 for no effect and ±100 for the full control effect; nearly all actives have a fitted effect of over 30% in size). Put shortly: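 Cytotoxicity counter screen in wild-type CHO-K1 cells: a 3 hr compound treatment at 37C across 15 concentrations, followed by CellTiter-Glo luminescence to gauge viable cells.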
(In qHTS, concentration-response curves come from the screen itself.)

Assay [3] is described as follows: qHTS RealTime-Glo MT Cell Viability Assay in HepG2 cells - 24 hour (AID 1224867). Note: nearly all actives have a fitted effect of over 50% in size. Note: potency is the fitted concentration of half-maximal effect. Put shortly:
(§1)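 Cell number in HepG2 cultures estimated from NanoLuc luminescence generated by metabolic reduction of a prosubstrate by living cells. The homogeneous, nonlytic format allowed repeated reads at 0, 8, 16, 24, 32 and 40 h of compound exposure.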

Assay [4] can be described thus: A CellTox Green Cytotoxicity Assay to monitor cytotoxicity in HEK293 cells - 0 hour (AID 1224869). Note: % is set by controls: 0 for no effect and ±100 for the full control effect; nearly all actives have a fitted effect of over 50% in size. An outline of the steps: (§2)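 Fluorescence intensity, read at 0, 8, 16, 24, 32 and 40 h of compound treatment, reflected dye binding to DNA of dead HEK293 cells; compounds (23 nL, DMSO) were added 5 h after plating cells with reagent.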
Assay [5] can be described thus: qHTS RealTime-Glo MT Cell Viability Assay in HepG2 cells - 40 hour (AID 1224870). Note: nearly all actives have a fitted effect of over 50% in size. Note: potency is the fitted concentration of half-maximal effect. An outline of the steps: (§3)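 HepG2 cells mixed with RealTime-Glo MT reagents (NanoLuc plus cell-permeant prosubstrate) were seeded at 600 cells/well, incubated 5 h at 37 C/5% CO2, then pinned with compounds in DMSO; nonlytic luminescence tracked viability during 40 h treatment.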
The nature of assay [6]: qHTS RealTime-Glo MT Cell Viability Assay in HEK293 cells - 16 hour (AID 1224872). Note: nearly all actives have a fitted effect of over 50% in size. Note: potency is the fitted concentration of half-maximal effect. An outline of the steps: (§4)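 Homogeneous bioluminescent viability format in HEK293 cells (600 cells/well). Following 5 h at 37 C/5% CO2, 23 nL compound was pintooled; the signal was measured repeatedly during 40 h incubation.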
Assay [7] in a line: qHTS RealTime-Glo MT Cell Viability Assay in HepG2 cells - 8 hour (AID 1224873). Note: nearly all actives have a fitted effect of over 55% in size. Note: potency is the fitted concentration of half-maximal effect. Put shortly:
as §3

The nature of assay [8]: A CellTox Green Cytotoxicity Assay to monitor cytotoxicity in HepG2 cells - 16 hour (AID 1224876). Note: % is set by controls: 0 for no effect and ±100 for the full control effect; nearly all actives have a fitted effect of over 45% in size. Put shortly:
(§5)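 Using 1536-well format, dye-containing HepG2 suspension was seeded, allowed 5 h at 37 C/5% CO2, dosed by pintool with compounds, positive and negative controls, and imaged for fluorescence across 40 h.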

A short description of assay [9]: qHTS RealTime-Glo MT Cell Viability Assay in HepG2 cells - 32 hour (AID 1224877). Note: nearly all actives have a fitted effect of over 55% in size. Note: potency is the fitted concentration of half-maximal effect. Put shortly: as §1
Assay [10] in a line: A CellTox Green Cytotoxicity Assay to monitor cytotoxicity in HepG2 cells - 24 hour (AID 1224878). For Cytotoxicity: % is set by controls: 0 for no effect and ±100 for the full control effect. Note: nearly all actives have a fitted effect of over 45% in size. Note: potency is the fitted concentration of half-maximal effect. Put shortly:
as §5

A short description of assay [11]: A CellTox Green Cytotoxicity Assay to monitor cytotoxicity in HepG2 cells - 40 hour (AID 1224879). Note: nearly all actives have a fitted effect of over 40% in size. Note: potency is the fitted concentration of half-maximal effect. Put shortly: as §5
Assay [12] is described as follows: qHTS RealTime-Glo MT Cell Viability Assay in HEK293 cells - 0 hour (AID 1224880). Note: top concentration of the series differs between compounds; % is set by controls: 0 for no effect and ±100 for the full control effect; nearly all actives have a fitted effect of over 45% in size. Put shortly:
(§6)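 Viable HEK293 cells reduce a cell-permeant prosubstrate; the product diffuses out and is consumed by NanoLuc in the medium to give light. Compounds went in after a 5 h incubation and plates were read over the treatment course.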

The nature of assay [13]: qHTS assay to identify small molecule agonists of the hypoxia (HIF-1) signaling pathway (AID 1224846; active = well fitted activation curve with a large enough effect in the signal ratio in the repeat runs, not every such curve was filed as active; the % refers to the signal ratio; note: % is set by controls: 0 for no effect and ±100 for the full control effect). Put shortly:
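A low-serum medium (0.5% dialyzed FBS) holding 2,000 HRE-bla ME-180 cells per well is preincubated for 5 hrs, dosed with compounds by pintool, and kept a further 17 hrs at 37C, 5% CO2 before CCF4-AM FRET detection of beta-lactamase.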

Assay [14] in a line: qHTS RealTime-Glo MT Cell Viability Assay in HEK293 cells - 32 hour (AID 1224868). Note: nearly all actives have a fitted effect of over 50% in size. Note: potency is the fitted concentration of half-maximal effect. Put shortly: as §4
Assay [15] is described as follows: qHTS RealTime-Glo MT Cell Viability Assay in HEK293 cells - 40 hour (AID 1224874). For max response: % is set by controls: 0 for no effect and ±100 for the full control effect. Note: nearly all actives have a fitted effect of over 50% in size. Note: potency is the fitted concentration of half-maximal effect. The following applies: RealTime-Glo luminescence; max response: hits give low values. Put shortly: as §6
Assay [16] can be described thus: A CellTox Green Cytotoxicity Assay to monitor cytotoxicity in HEK293 cells - 24 hour (AID 1224875). For activity change: % is set by controls: 0 for no effect and ±100 for the full control effect. Note: nearly all actives have a fitted effect of over 45% in size. Note: potency is the fitted concentration of half-maximal effect. An outline of the steps:
as §2

The nature of assay [17]: qHTS assay to identify small molecule antagonists of the estrogen related receptor (ERR) signaling pathway from Tox21 library (AID 1224848). An outline of the steps:
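Cells: ERR line, 2,000/well; 6 h preincubation 37 C/5% CO2. Cpd in DMSO via pin tool; 18 h, 37 C. ONE-Glo, 30 min RT, luminescence.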

The nature of assay [18]: qHTS assay to identify small molecule agonists of the estrogen related receptor (ERR) signaling pathway from Tox21 library (AID 1224849; calls by dose curve; note: % is set by controls: 0 for no effect and ±100 for the full control effect; nearly all actives have a fitted effect of over 15% in size). Conditions: ERR reporter cell line, ONE-Glo luciferase, 18 h; at 92.4 µM (top of the series) unless noted. Put shortly:
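Screening used an NTP-provided ERR luciferase cell line. Compounds in DMSO were added 6 h after seeding and left 18 h at 37 C before a 30 min ONE-Glo step and luminescence reading.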

A short description of assay [19]: A CellTox Green Cytotoxicity Assay to monitor cytotoxicity in HEK293 cells - 40 hour (AID 1224871). Note: nearly all actives have a fitted effect of over 45% in size. Note: potency is the fitted concentration of half-maximal effect. An outline of the steps: as §2

For the molecule `CCCCC(CC)COP(=O)(O)O` (centres undefined), in assay [1], the Potency was 12.5 µM (active). Besides, the Potency entry in assay [2], in assay [3], in assay [4], in assay [5], in assay [6] and in assay [7] was “inactive” in each case. The Potency result in assay [8], in [9], in assay [10], in [11] and in [12] was “inactive” each time.

For `CC(=O)NC1(c2cccc(F)c2)CCN(CC[C@@]2(c3ccc(Cl)c(Cl)c3)CN(c3ccccc3)C(=O)CO2)CC1`, the Potency was 39 µM (active) in assay [1]; 43.8 µM (active) in assay [3]; 17.4 µM (active) in assay [14]; 43.8 µM (active) in [5]; 17.4 µM (active) in [6]; 17.4 µM (active) in assay [15]. Further, the Potency in [9] and in assay [11] was 43.8 µM (active) in each case. Further, the molecule was called inactive in [13]. Also, the Potency result in assay [4] and in assay [12] was “inactive” throughout.

Take `COc1ccccc1N1CCN(CCCCNC(=O)c2ccc(-c3ccc(C(C)=O)cc3)cc2)CC1`: the Potency result in [1], in [2], in assay [3], in assay [4], in assay [5] and in assay [7] was “inactive” in each case. For the same molecule, the Potency entry in [16] and in [12] was “inactive” each time. In addition, the result in assay [13] was inactive. Also, the Potency in [14] is 1.51 µM (active); in assay [6], 1.9 µM (active); in assay [15], 1.9 µM (active); in assay [11], 26.8 µM (active).

Consider `Oc1cc2c(cc1O)[C@H]1c3ccc(O)c(O)c3OC[C@@]1(O)C2`, for which the Potency entry in assay [1], in assay [14], in assay [4], in [8], in [10] and in [12] was “inactive” each time. The molecule was called inactive in [13]. The Potency is 49.2 µM (active) in assay [17]; 49.6 µM (active) in assay [3]; 39.4 µM (active) in assay [7]; 49.6 µM (active) in [16]; 55.6 µM (active) in assay [9]. The activity change, positive = activation in assay [18] was -31.7%. Also, the max response in assay [15] is -26.5%.

On to `C=CC(=O)OCC1CC2CC1C1CCC(COC(=O)C=C)C21` (centres undefined), for which the Potency result in assay [1], in assay [4], in assay [8] and in assay [12] was “inactive” each time. Also, the Potency in [19] is 49 µM (active); in [16], 49 µM (active); in assay [10], 49 µM (active); in [11], 38.9 µM (active).

Take `N#CCCN(CCO)CCO`: the Potency entry in [1], in [2], in [14], in assay [4], in assay [5] and in [19] was “inactive” in each case. In addition, the Potency entry in assay [6], in [7], in assay [16], in [9], in [10] and in [11] was “inactive” throughout. The Potency entry in [12] is “inactive”. Besides, the molecule was called inactive in assay [13]. The max response in [15] is 0.524%.

`Brc1cc2ccccc2c2ccccc12`: the Potency in assay [1] was 44 µM (active); in assay [11] it was 39.2 µM (active). For the same molecule, in [18], the activity change, positive = activation is -24%. In addition, the Potency entry in assay [3], in [4], in assay [5], in assay [7], in assay [16] and in assay [8] was “inactive” in each case. Besides, the Potency result in assay [9], in assay [10] and in assay [12] was “inactive” in each case.

With `O=[N+]([O-])c1ccc(O/N=C/c2cc(Br)c(O)c(Br)c2)c([N+](=O)[O-])c1`, the Potency result in assay [1], in assay [4], in assay [5], in assay [19], in assay [7] and in assay [16] was “inactive” each time. Moreover, the Potency result in assay [10], in assay [11] and in assay [12] was “inactive” throughout. Moreover, the outcome in [13] was inactive. The Potency in assay [14], in assay [6] and in assay [15] was 43.4 µM (active) throughout.

For the molecule `O=[N+]([O-])c1ccc(Nc2ccc(Nc3ccccc3)c(S(=O)(=O)O)c2)c([N+](=O)[O-])c1`, the Potency entry in assay [1], in assay [2], in [14], in assay [4], in assay [5] and in assay [19] was “inactive” in each case. The Potency result in assay [6], in assay [7], in assay [16], in assay [8], in [9] and in [10] was “inactive” in each case. Also, the Potency result in assay [11] and in assay [12] was “inactive” each time. Also, in assay [13], the molecule was classed as inactive. The max response in assay [15] is 5.22%.
